From PubChem BioAssay (NCATS) come the findings set out here.

Inconclusive results are not listed. Entries that show only a call come without a potency. Activity calls are given as the source filed them. Calls come from the whole dose curve; as a rule, active = well fitted inhibition curve with a large enough effect; inconclusive = small, poorly fitted or top-dose-only effect; inactive = flat fitted curve, though single readings scatter.

Chain of Calcium and integrin-binding protein 1 (Homo sapiens) (Q99828 whole entry, looked up): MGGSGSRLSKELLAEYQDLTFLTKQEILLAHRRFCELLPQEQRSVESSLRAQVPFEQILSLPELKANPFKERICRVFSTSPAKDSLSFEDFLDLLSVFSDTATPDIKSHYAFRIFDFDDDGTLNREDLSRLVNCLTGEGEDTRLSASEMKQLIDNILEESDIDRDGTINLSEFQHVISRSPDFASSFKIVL

The target of the experiment is Calcium and integrin-binding protein 1 (Homo sapiens) (UniProt Q99828). The experiment in a line: Primary qHTS for Identification of Calcium Integrin Binding Protein 1 (CIB1) Competitor (AID 1508620).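 Note: GST tagged CIB1 binding a fluorescein labelled alphaIIb integrin peptide tracer; top concentration of the series differs between compounds.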 The note with it: CIB1-GST / FITC-alphaIIb peptide fluorescence polarization; series mostly up to 114 µM. The procedure, abridged:
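Fluorescence polarization competition: CIB1-GST (1 uM final) preincubated with compound 15 min at room temperature, then FITC-labeled alphaIIb peptide (100 nM final) added for another 15 min. Polarization read at Ex 480/Em 540.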
For orientation: In qHTS, concentration-response curves come from the screen itself.
With `COc1cc(O)c(C(CC(=O)N2CCC(c3ccccc3)CC2)c2ccc3c(c2)OCO3)c(OC)c1` (configuration not stated), the Potency entry was “inactive”.

Regarding `COc1ccc(C2=Nn3c(nnc3-c3ccccc3F)SC2)cc1OCC1CC1`, the Potency entry was “inactive”.

As to `N#Cc1cccc(NS(=O)(=O)c2ccc3c(c2)CCC(=O)N3)c1`, the Potency result was “inactive”.

Regarding `COc1cccc(Cn2ncc3c4sc(SC)cc4n(C)c3c2=O)c1`, the Potency result was “inactive”.

For `CSc1ccccc1-c1ccc(Nc2nc(-c3ccncc3)nc3ccccc23)cc1F`, the Potency result is “inactive”.

Turning to `COc1cccc(C2c3c(ncn(-c4ccccc4Cl)c3=N)Oc3ccc4ccccc4c32)c1` (configuration not stated), the Potency result was “inactive”.

For the molecule `Cc1nnc(-c2ccccc2[N+](=O)[O-])n1CCCn1ccnc1`, the Potency entry is “inactive”.

On to `N#Cc1ccc(-c2nc(NCc3ccc(-c4ccnc(C(F)(F)F)c4)cc3)c3ccccc3n2)cc1`, for which the Potency entry is “inactive”.

As to `O=[S+]([O-])(c1ccc2ncsc2c1)N1CCN([S+](=O)([O-])c2c(F)cccc2F)CC1`, the Potency entry is “inactive”.

Take `CC1=C(C(=O)Nc2ccc(Cl)cc2)C(c2ccccc2Br)N=C(Nc2nc3ccccc3o2)N1` (configuration not stated): the Potency result was “inactive”.

For the molecule `COc1ccc(C2Nc3ccccc3C(=O)N2Cc2ccccc2)cc1COc1ccc(NC(=O)c2ccccc2)cc1` (configuration not stated), the Potency result is “inactive”.

As to `O=C1Nc2ccccc2/C1=C\c1ccc(O)c(Cl)c1`, the Potency result is “inactive”.

With `NC(=O)c1ccc(-c2noc(-c3cccc(Cl)c3)n2)cc1`, the Potency result was “inactive”.

Consider `COc1ccc(Nc2cc(O)c3ncccc3c2)cc1`, for which the Potency entry is “inactive”.

`N#Cc1nc(Nc2ccc(-c3ccccc3)cc2)nc(NC2CCCC2)n1`: the Potency entry is “inactive”.

`O=C(Cc1ccccc1)Nc1nnc(-c2ccncc2)s1`: the Potency entry was “inactive”.

Regarding `Cc1cc(C)nc(NC(=S)N2CC3CN(c4ncc(C(F)(F)F)cc4Cl)CC3C2)c1` (configuration not stated), the Potency result is “inactive”.
